# Assay results as given in the supplement of paper PMC8285479.
# Counter-ions that a name gives are not always drawn. ± gives the standard deviation of the averaged measurements. Whole data set: some 1,900 compounds, median “normalised cell viability (NPI; 0 = phenylarsine oxide control, 1 = DMSO control)” near 1, cut for the lowest 2% near 0.039. Many of the other results were omitted from the sample, so the lowest values are more common in it than they were.
# Test system: NCI-H1944
# Experiment: normalised cell viability (NPI; 0 = phenylarsine oxide control, 1 = DMSO control) (fraction of DMSO control); NCI-H1944 is a non-small cell lung cancer line; higher = more viable cells (less compound toxicity)
# Conditions: 6 days
# [1] = glucocorticoid arm: hydrocortisone 2.75 uM co-treatment, compound 1 µM
# [2] = glucocorticoid arm: hydrocortisone 2.75 uM co-treatment, compound 5 µM
# [3] = glucocorticoid arm: hydrocortisone 2.75 uM pre-treated 2 days and continued, compound 1 µM
# [4] = glucocorticoid arm: hydrocortisone 2.75 uM pre-treated 2 days and continued, compound 5 µM
# [5] = glucocorticoid arm: vehicle, compound 1 µM
# [6] = glucocorticoid arm: vehicle, compound 5 µM
# 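Note: CTB read-out in 384-well plates, triplicate wells, NPI normalised per plate against 1 µM phenylarsine oxide (0) and 0.1% DMSO (1) controls.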
SMILES,normalised cell viability [1],normalised cell viability [2],normalised cell viability [3],normalised cell viability [4],normalised cell viability [5],normalised cell viability [6]
CC(=O)O[C@@]12CO[C@@H]1C[C@H](O)[C@@]1(C)C(=O)[C@H](O)C3=C(C)[C@@H](OC(=O)[C@H](O)[C@@H](NC(=O)OC(C)(C)C)c4ccccc4)C[C@@](O)([C@@H](OC(=O)c4ccccc4)[C@H]21)C3(C)C [Docetaxel],0.159 ± 0.0035,0.163 ± 0.0095,0.462 ± 0.023,0.518 ± 0.015,0.049 ± 0.0034,0.0428 ± 0.0097
CC(=O)O[C@H]1C(=O)[C@@]2(C)[C@H]([C@H](OC(=O)c3ccccc3)[C@]3(O)C[C@H](OC(=O)[C@H](O)[C@@H](NC(=O)c4ccccc4)c4ccccc4)C(C)=C1C3(C)C)[C@]1(OC(C)=O)CO[C@@H]1C[C@@H]2O [Taxol],0.122 ± 0.012,0.117 ± 0.015,0.8513 ± 0.0064,0.802 ± 0.051,0.0515 ± 0.0084,0.0382 ± 0.0051
CC(=O)O[C@H]1C(=O)[C@@]2(C)[C@H]([C@H](OC(=O)c3ccccc3)[C@]3(O)C[C@H](OC(=O)[C@H](O)[C@@H](NC(=O)c4ccccc4)c4ccccc4)C(C)=C1C3(C)C)[C@]1(OC(C)=O)CO[C@@H]1C[C@@H]2O [Paclitaxel; Taxol],0.131 ± 0.0057,1.03 ± 0.01,0.466 ± 0.032,1.02 ± 0.011,0.0302 ± 0.0049,1.01 ± 0.01
CO[C@H]1C(=O)[C@]2(C)[C@@H](OC)C[C@H]3OC[C@@]3(OC(C)=O)[C@H]2[C@H](OC(=O)c2ccccc2)[C@]2(O)C[C@H](OC(=O)[C@H](O)[C@@H](NC(=O)OC(C)(C)C)c3ccccc3)C(C)=C1C2(C)C [Cabazitaxel],0.191 ± 0.012,1.05 ± 0.021,0.468 ± 0.0065,1.05 ± 0.015,0.0505 ± 0.01,1.007 ± 0.0058
COC(=O)C1=C(C)NC(C)=C([N+](=O)[O-])C1c1ccccc1C(F)(F)F (racemic),0.99 ± 0.0072,0.942 ± 0.02,0.9753 ± 0.0031,0.9355 ± 0.00071,0.962 ± 0.01,0.947 ± 0.011
CC[C@]1(O)C[C@@H]2CN(CCc3c([nH]c4ccccc34)[C@@](C(=O)OC)(c3cc4c(cc3OC)N(C)[C@H]3[C@@](O)(C(=O)OC)[C@H](OC(C)=O)[C@]5(CC)C=CCN6CC[C@]43[C@@H]65)C2)C1 [Vinblastine sulfate salt],0.361 ± 0.02,0.337 ± 0.021,0.795 ± 0.17,0.94 ± 0.023,0.0757 ± 0.0017,0.0495 ± 0.005
CC[C@]1(O)C[C@@H]2CN(CCc3c([nH]c4ccccc34)[C@@](C(=O)OC)(c3cc4c(cc3OC)N(C)[C@H]3[C@@](O)(C(=O)OC)[C@H](OC(C)=O)[C@]5(CC)C=CCN6CC[C@]43[C@@H]65)C2)C1 [Vinblastine sulfate salt; Vinblastine sulfate],0.354 ± 0.019,1.023 ± 0.0058,0.621 ± 0.029,1.03 ± 0.027,0.0439 ± 0.00099,1.017 ± 0.0058
CCC1=C[C@@H]2CN(C1)Cc1c([nH]c3ccccc13)[C@@](C(=O)OC)(c1cc3c(cc1OC)N(C)[C@H]1[C@@](O)(C(=O)OC)[C@H](OC(C)=O)[C@]4(CC)C=CCN5CC[C@]31[C@@H]54)C2 [Vinorelbine tartrate],0.327 ± 0.0017,0.35 ± 0.02,0.629 ± 0.017,0.683 ± 0.036,0.0577 ± 0.0028,0.0356 ± 0.0026
C=CCN1CCc2c(cc(O)c(O)c2Br)[C@@H](c2ccccc2)C1 [R(+)-6-Bromo-APB hydrobromide],0.986 ± 0.017,1.01,0.989 ± 0.0095,1 ± 0.011,0.976 ± 0.011,0.9827 ± 0.0035
Cc1cc(C)c(/C=C2\C(=O)Nc3ccccc32)[nH]1,1.06 ± 0.01,1.09 ± 0.015,1.07 ± 0.044,1.12 ± 0.017,1.03,1.03 ± 0.011
COc1c/c(=C2\C=c3ccccc3=N2)[nH]/c1=C\c1[nH]c(C)cc1C [Obatoclax mesylate (GX15-070)],0.972 ± 0.014,0.42 ± 0.019,1 ± 0.0087,1.03 ± 0.015,0.564 ± 0.07,0.0292 ± 0.0041
Cc1cc(C)c(/C=C2\C(=O)Nc3ccccc32)[nH]1 [Semaxanib (SU5416)],1.09 ± 0.011,1.15 ± 0.046,1.09 ± 0.011,1.11 ± 0.017,1.023 ± 0.0058,1.027 ± 0.0058
O=C(O)CCC(NC(=O)c1ccccc1C(=O)O)C(=O)O [Phthalamoyl-L-glutamic acid trisodium],0.9933 ± 0.0031,1.06 ± 0.021,0.869 ± 0.23,1.03 ± 0.025,0.997 ± 0.0052,1.006 ± 0.0063
CC(NC(=O)Cc1cc(F)cc(F)c1)C(=O)NC1C(=O)N(C)c2ccccc2-c2ccccc21 (stereo unspecified),0.977 ± 0.0072,0.998 ± 0.0035,0.983 ± 0.015,0.999 ± 0.019,0.9847 ± 0.0057,0.9813 ± 0.007
COc1cc(=O)n(C)c2c(OCC(O)C(C)(C)O)cccc12 (stereo unspecified) [Foliosidine],1.005 ± 0.0081,0.99 ± 0.01,0.9877 ± 0.0067,0.981 ± 0.012,0.998 ± 0.011,0.9963 ± 0.0021
CC(C)(C)OC(=O)Nc1ccc(-c2cc(C(=O)NCCCCCCC(=O)NO)no2)cc1,0.9572 ± 0.0081,0.244 ± 0.23,0.991 ± 0.025,0.677 ± 0.31,0.806 ± 0.15,0.0189 ± 0.02
O=C(CCCCCCC(=O)Nc1ccccc1)NO,0.959 ± 0.016,0.569 ± 0.04,0.978 ± 0.013,0.912 ± 0.015,0.969 ± 0.011,0.075 ± 0.0018
"O=C(CCCCCCC(=O)Nc1ccccc1)NO [Vorinostat (SAHA, MK0683)]",0.94 ± 0.017,0.585 ± 0.025,0.959 ± 0.0017,0.955 ± 0.048,1.003 ± 0.0058,0.0617 ± 0.0036
O=C(CCCCCCC(=O)Nc1ccccc1)NO [Vorinostat; SAHA],0.928 ± 0.018,1.04 ± 0.04,0.95 ± 0.0036,1.02,0.995 ± 0.015,0.9983 ± 0.0029
N=C(N)NCCC[C@H](N)C(=O)O [L-Arginine],1 ± 0.018,0.997 ± 0.0027,0.994 ± 0.0066,1 ± 0.011,0.986 ± 0.0085,1.001 ± 0.0081
CC1(C)CNc2cc(NC(=O)c3cccnc3NCc3ccncc3)ccc21 [Motesanib Diphosphate],1.02 ± 0.011,1 ± 0.031,1 ± 0.012,0.992 ± 0.026,1.001 ± 0.0076,1.002 ± 0.0076
O=C1NC(=O)C(=Cc2ccc(-c3ccc(F)cc3)o2)S1 (stereo in doubt),1 ± 0.018,1 ± 0.014,0.996 ± 0.013,1.01,0.991 ± 0.0027,0.9913 ± 0.0083
O=c1[nH]c(=O)n([C@H]2C[C@H](O)[C@@H](CO)O2)cc1/C=C/Br [(E)-5-(2-Bromovinyl)-2'-deoxyuridine],1.013 ± 0.0058,1.01 ± 0.01,1.003 ± 0.0061,1.015 ± 0.0071,0.9783 ± 0.0055,0.9897 ± 0.0049
C[C@H](NC(=O)/C(C#N)=C/c1cccc(Br)n1)c1ccccc1,1.01 ± 0.012,1.06 ± 0.032,1.02 ± 0.017,1.048 ± 0.0075,0.9985 ± 0.0098,0.0147 ± 0.011
CCC[C@H](NC(=O)/C(C#N)=C/c1cccc(Br)n1)c1ccccc1,1.017 ± 0.0058,0.726 ± 0.1,1.02 ± 0.01,1.09 ± 0.025,0.996 ± 0.0046,0.339 ± 0.026
C[C@@H](NC(=O)/C(C#N)=C/c1ccc(O)c(O)c1)c1ccccc1 [Tyrphostin AG 527],1.013 ± 0.0058,0.9963 ± 0.0038,0.879 ± 0.22,0.999 ± 0.011,1.003 ± 0.0058,1.003 ± 0.0061
